M1 antagonist = M1 muscarinic receptor (rat) antagonism | B-score at 10 µM | AID 628 | actives 3.4% (n = 64,000) | CHO-M1 cells, Fluo-4 calcium, ACh EC80 antagonist mode; stronger effect = lower value | P08482;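 active = calcium fluorescence response, raw or row-and-column corrected B-score, differing from the plate sample mean either way at a set confidence level, mostly lower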
M1 agonist = agonists of M1 muscarinic receptor | CHO-M1 cells, Fluo-4 calcium fluorescence, agonist mode; stronger effect = higher value | B-score at 10 µM | actives 3% (n = 64,000) | AID 626;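 active = fluorescence rise, raw or as B-score row- and column-corrected plate score, outside the 99.7% band of its plate's samples, either direction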
HER2 expr 66K = inhibitors of human Her2 kinase expression; AID 645; HER2 level % of control, % at 10 µM; actives 0.69% (n = 65,000); P04626; SKBR-3 HER2 protein level, AlphaScreen, 18-24 h; stronger effect = lower value;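 active = HER2 level under 5% of the carrier-only control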;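 note: lower value means stronger loss of Her2 protein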
PLAP act = activates human placental alkaline phosphatase | purified PLAP enzyme, luminescent substrate read-out; stronger effect = higher value | activation fold at 20 µM | actives 1.2% (n = 96,000) | AID 696; in the data active = activation fold above about 2
Cav3 T inh = inhibitors of human Cav3.2 T-type calcium channel; Cav3.2-expressing cells, Fluo-4 calcium fluorescence FDSS; stronger effect = lower value; B-score at 10 µM; actives 4% (n = 100,000); AID 449739;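 active = single-dose well whose peak fluorescence ratio is a statistical outlier from its plate by either plate-standardised score or position-corrected B-score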
A number is an active result. Only some compounds are listed: those with a hit (about 7.9% of all), similar ones and a draw of the others.

Screening Cc1ccc(-n2c3c(c(=O)[nH]c2=O)C(C(F)(F)F)(C(F)(F)F)NC(=O)N3)cc1 returned PLAP act inactive and Cav3 T inh inactive.
`CCOC(=O)Cc1cc(=O)[nH]c(Nc2nc3ccccc3o2)n1` gave M1 antagonist inactive, M1 agonist inactive, HER2 expr 66K inactive, PLAP act inactive and Cav3 T inh inactive.
CC(C)Cn1c(N)c(C(=O)NCC2CCCO2)c2nc3ccccc3nc21 (stereo not given) was read as M1 antagonist inactive, M1 agonist inactive, HER2 expr 66K inactive and PLAP act 2.
Cc1[nH]c2ccccc2c1SCC(=O)N1CCCc2ccccc21 was read as PLAP act inactive and Cav3 T inh -4.8.
`CCCCNC(=O)Cc1coc2ccc3ccccc3c12` gave PLAP act inactive and Cav3 T inh inactive.
`O=C(COC(=O)C1CC2C=CC1C2)Nc1ccc2c(c1)OC(F)(F)O2` (stereo not given) gave M1 antagonist inactive, M1 agonist inactive, HER2 expr 66K inactive and Cav3 T inh -5.49.
For COCCN(CCOC)C(=O)c1sc2nc(-c3ccccc3)cn2c1C the results were M1 antagonist inactive, M1 agonist inactive, HER2 expr 66K inactive, PLAP act inactive and Cav3 T inh inactive.
O=C1CN(Cc2ccccc2)C(=NCc2ccco2)S1 was read as M1 antagonist inactive, M1 agonist inactive, HER2 expr 66K inactive, PLAP act inactive and Cav3 T inh inactive.
COc1ccc(Br)cc1/C=N/NC(=O)CNC(=O)/C=C/c1ccccc1 was read as PLAP act inactive and Cav3 T inh -7.6.
Cn1cccc1Cc1nnc(SCC(=O)Nc2cccc(Cl)c2)n1-c1ccc(F)cc1 was read as M1 antagonist inactive, M1 agonist inactive, HER2 expr 66K inactive, PLAP act inactive and Cav3 T inh -10.2.
O=C(CSc1nnnn1-c1ccc(Cl)cc1)N1CCc2ccccc2C1 was read as M1 antagonist inactive, M1 agonist inactive, HER2 expr 66K inactive, PLAP act inactive and Cav3 T inh inactive.
For O=C(O)c1ccccc1S(=O)(=O)NCC(O)COc1ccc(Br)cc1 (stereo not given) the results were M1 antagonist inactive, M1 agonist inactive, HER2 expr 66K inactive, PLAP act inactive and Cav3 T inh inactive.
For O=C(Cc1ccccc1)NCCSCc1ccc(Cl)cc1 the results were PLAP act inactive and Cav3 T inh -4.4.
`C=CCNCC(=O)NN=C(c1ccccc1)c1ccccc1` gave PLAP act inactive.
Screening Cc1nc2cc(NC(=O)Nc3nccs3)ccc2n1C returned M1 antagonist inactive, M1 agonist inactive, HER2 expr 66K inactive, PLAP act 2 and Cav3 T inh inactive.
Screening Cc1ccc(Cl)cc1N1CCN(C(=O)CSc2nnc3n2C(C)(C)Cc2ccccc2-3)CC1 returned Cav3 T inh -5.5.
`CCCCN(CCCC)c1cc(C)nc(-c2ccccc2O)n1` gave PLAP act inactive and Cav3 T inh inactive.
Screening Cc1cc(C)cc(NC(=O)Nc2ccc3c(c2)N(C)C(=O)CS3)c1 returned PLAP act inactive and Cav3 T inh inactive.
For CCc1ccc(N2CCCn3c2nc2c3c(=O)n(CCN3CCOCC3)c(=O)n2C)cc1 the results were M1 antagonist inactive, M1 agonist inactive, HER2 expr 66K inactive and PLAP act inactive.
CN1CCN(CCCNC(=O)c2cn(C3CCCCC3)c(=O)c3c2c2ccccc2n3C)CC1 was read as M1 antagonist inactive, M1 agonist inactive, HER2 expr 66K inactive, PLAP act inactive and Cav3 T inh inactive.
For Cc1nc(SCc2ccccc2C)n[nH]1 the results were M1 antagonist inactive, M1 agonist inactive, HER2 expr 66K inactive, PLAP act 2 and Cav3 T inh inactive.
Cc1nn(Cc2ccccc2Cl)c2sc(C(=O)NCc3ccc4c(c3)OCO4)cc12 was read as PLAP act inactive and Cav3 T inh -3.5.
Screening O=C(/C=C/c1c(Cl)cccc1Cl)N1CCN(c2ncccn2)CC1 returned PLAP act inactive and Cav3 T inh -4.3.
Screening CCCN1C(=O)/C(=C/C=C2\N(CC)c3ccccc3C2(C)C)SC1=S returned PLAP act inactive and Cav3 T inh -4.5.
Screening OCc1nc2ccccc2n1C/C=C/c1ccccc1 returned M1 antagonist inactive, M1 agonist inactive, HER2 expr 66K inactive, PLAP act 2 and Cav3 T inh inactive.
COc1cccc(-c2nn(C)c3sc(C(=O)NCc4ccc5c(c4)OCO5)cc23)c1 was read as M1 antagonist inactive, M1 agonist inactive, HER2 expr 66K inactive, PLAP act 2.2 and Cav3 T inh inactive.
`O=C(CN(Cc1ccco1)C(=O)CNS(=O)(=O)c1ccc(Cl)cc1)NC1CCCCC1` gave M1 antagonist inactive, M1 agonist inactive, HER2 expr 66K inactive, PLAP act inactive and Cav3 T inh -4.84.
CN=C(Nc1ccc(Cl)cc1)c1ccc(C(F)(F)F)cc1 was read as PLAP act inactive and Cav3 T inh inactive.
For CCCCOc1ccc(C(=O)N/C(=C\c2ccc(OC)cc2)C(=O)OCc2ccco2)cc1 the results were PLAP act inactive and Cav3 T inh -8.62.
Screening O=C(Oc1ccccc1Cl)c1ccc(-n2cncn2)nc1 returned PLAP act inactive and Cav3 T inh inactive.
For O=C(Nc1ccccc1F)c1ccc(S(=O)(=O)NCC2CCCO2)cc1 (stereo not given) the results were M1 antagonist inactive, M1 agonist inactive, HER2 expr 66K inactive, PLAP act inactive and Cav3 T inh inactive.
`c1ccc(Nc2ncnc3sc4c(c23)CCC4)cc1` gave PLAP act inactive and Cav3 T inh inactive.
For O=C(Cc1ccccc1)Nc1ccc(N2CCN(Cc3ccccc3F)CC2)cc1 the results were PLAP act inactive and Cav3 T inh inactive.
`COc1cc(C)c(C(C)C)cc1S(=O)(=O)N1CCN(C)CC1` gave M1 antagonist inactive, M1 agonist inactive, HER2 expr 66K inactive, PLAP act inactive and Cav3 T inh inactive.
Screening Cc1cccc(NC(=O)C2CCCC2)c1 returned Cav3 T inh inactive.
`Cc1nc2nc(-c3ccco3)nn2c(C)c1Cl` gave M1 antagonist inactive, M1 agonist inactive, HER2 expr 66K -8.6 and PLAP act inactive.
For CN(CCOc1ccccc1)c1ccc(S(=O)(=O)N2CCCCC2)cn1 the results were PLAP act inactive and Cav3 T inh -7.6.
For CNc1nc(NCCOC23CC4CC(CC(C4)C2)C3)nc(OCC(F)(F)F)n1 the results were PLAP act inactive and Cav3 T inh -5.41.
CN1/C(=C/C(=O)c2nc(S(C)(=O)=O)ncc2Cl)C(C)(C)c2ccccc21 was read as M1 antagonist inactive, M1 agonist inactive, HER2 expr 66K -15, PLAP act inactive and Cav3 T inh inactive.
